For 14 compounds, Potency results are on record in PubChem BioAssay (NCATS).

Each structure is given as a SMILES string. Records with an inconclusive call do not appear. Where a call stands in place of a potency, no number is given. Calls of active or inactive are those of the source. The call rests on the fitted dose curve; in most records, active means well fitted curve in the direction sought with a large enough effect; inconclusive means small, poorly fitted or top-dose-only effect, or another doubt; inactive means no such curve, though single readings can be large or run the other way.

Chain of Metallo-beta-lactamase type 2 (Klebsiella pneumoniae) (C7C422 whole entry, looked up): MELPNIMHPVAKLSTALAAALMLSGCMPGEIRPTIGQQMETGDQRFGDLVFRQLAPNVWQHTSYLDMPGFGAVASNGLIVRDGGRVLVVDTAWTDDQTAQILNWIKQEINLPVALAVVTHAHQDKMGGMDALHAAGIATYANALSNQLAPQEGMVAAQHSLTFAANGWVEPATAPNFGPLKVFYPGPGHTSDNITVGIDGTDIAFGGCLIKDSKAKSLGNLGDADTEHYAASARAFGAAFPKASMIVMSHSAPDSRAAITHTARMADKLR

The experiment deals with Metallo-beta-lactamase type 2 (Klebsiella pneumoniae) (UniProt C7C422). The experiment can be described thus: qHTS to identify inhibitors of the New Delhi Metallo-beta-lactamase (NDM): assay validation screen against the NCATS LOPAC Collection (AID 1794843).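 Further: nitrocefin turnover by NDM-1 measured as 485 nm absorbance at plateau.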 As to conditions: NDM-1 enzyme, nitrocefin hydrolysis, absorbance 485 nm; series mostly up to 38.4 µM. The method, boiled down:
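NDM-1 at 2 nM final in 50 mM HEPES pH 7.0, 1 uM ZnSO4, 0.01% Tween20, preincubated with LOPAC compounds pinned in DMSO; 50 uM nitrocefin (stock) added. Hydrolysis read as absorbance at 485 nm in the plateau phase.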
A general note: In qHTS, concentration-response curves come from the screen itself.
Take `O=c1[nH]c(=O)c2nc3ccccc3nc2[nH]1`: the Potency result is “inactive”. The entry for `N#CC(=C(\N)Sc1ccccc1N)/C(C#N)=C(/N)Sc1ccccc1N` is “inactive”; for `OC[C@H]1NC[C@@H](O)[C@@H]1O` it is “inactive”. The same measure for `CCOC(=O)C12CC1/C(=N/O)c1ccccc1O2` (centres undefined): “inactive”.

Regarding `Nc1ccc(CCNc2ncnc3c2ncn3C2OC(CO)C(O)C2O)cc1` (centres undefined), the Potency entry is “inactive”. The same measure for `N[C@@H](Cc1c[nH]c2ccccc12)C(=O)O`: “inactive”; for `CC1C(=O)N(C)C(=O)c2nc[nH]c21` (centres undefined): “inactive”; for `NCC(O)(CS(=O)(=O)O)c1ccc(Cl)cc1` (centres undefined): “inactive”.

For the compound `COc1ccccc1N1CCN(CCCNc2c(C)c(=O)n(C)c(=O)n2C)CC1`, the Potency result was “inactive”.

`S=C(S)N1CCCC1`: the Potency entry was “inactive”. In the case of `N[C@@H](Cc1ccc(F)cc1)C(=O)O`, the Potency result is “inactive”.

`CCCCOC(=O)NS(=O)(=O)c1sc(CC(C)C)cc1-c1ccc(Cn2c(CC)nc3c(C)cc(C)nc32)cc1`: the Potency entry was “inactive”. The same measure for `NCC(O)c1ccc(O)c(O)c1` (centres undefined): “inactive”.

Regarding `N[C@H](C(=O)O)[C@H]1C[C@@H]1C(=O)O`, the Potency result is “inactive”.
